Test results published in ChEMBL document CHEMBL1961873, “Compounds: GSK PKIS; Assays: Nanosyn kinase panel” (2012).

Tests used:
[1] = target: Tyrosine-protein kinase Fyn (Homo sapiens) (UniProt P06241); settings: at 1 µM
[2] = target: Tyrosine-protein kinase HCK (Homo sapiens) (UniProt P08631); settings: at 0.1 µM
[3] = target: Tyrosine-protein kinase HCK (Homo sapiens) (UniProt P08631); settings: at 1 µM
[4] = target: Insulin-like growth factor 1 receptor (Homo sapiens) (UniProt P08069); settings: at 0.1 µM
[5] = target: Insulin-like growth factor 1 receptor (Homo sapiens) (UniProt P08069); settings: at 1 µM
[6] = target: Insulin receptor (Homo sapiens) (UniProt P06213); settings: at 0.1 µM
Chain of Insulin receptor (Homo sapiens) (P06213 28-758 limits assumed): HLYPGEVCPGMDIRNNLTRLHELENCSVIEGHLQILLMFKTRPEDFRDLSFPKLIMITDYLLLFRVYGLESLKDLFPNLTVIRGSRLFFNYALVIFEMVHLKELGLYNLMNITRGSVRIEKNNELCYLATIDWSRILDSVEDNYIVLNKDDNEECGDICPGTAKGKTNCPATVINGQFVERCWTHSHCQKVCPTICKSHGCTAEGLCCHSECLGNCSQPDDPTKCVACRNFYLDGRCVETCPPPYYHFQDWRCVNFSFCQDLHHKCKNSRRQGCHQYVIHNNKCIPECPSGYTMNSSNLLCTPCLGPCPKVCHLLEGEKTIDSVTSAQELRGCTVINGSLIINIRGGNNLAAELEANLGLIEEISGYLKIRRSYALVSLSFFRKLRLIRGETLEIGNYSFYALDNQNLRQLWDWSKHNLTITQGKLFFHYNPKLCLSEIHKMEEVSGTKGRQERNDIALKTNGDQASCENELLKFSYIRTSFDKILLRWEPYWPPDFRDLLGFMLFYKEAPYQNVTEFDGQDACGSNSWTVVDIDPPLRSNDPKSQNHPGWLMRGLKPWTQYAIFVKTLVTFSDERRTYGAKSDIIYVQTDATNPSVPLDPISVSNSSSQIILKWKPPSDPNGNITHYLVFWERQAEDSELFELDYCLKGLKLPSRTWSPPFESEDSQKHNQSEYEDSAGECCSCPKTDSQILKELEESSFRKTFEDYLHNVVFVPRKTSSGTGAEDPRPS
Chain of Insulin receptor (Homo sapiens) (P06213 763-1382 limits assumed): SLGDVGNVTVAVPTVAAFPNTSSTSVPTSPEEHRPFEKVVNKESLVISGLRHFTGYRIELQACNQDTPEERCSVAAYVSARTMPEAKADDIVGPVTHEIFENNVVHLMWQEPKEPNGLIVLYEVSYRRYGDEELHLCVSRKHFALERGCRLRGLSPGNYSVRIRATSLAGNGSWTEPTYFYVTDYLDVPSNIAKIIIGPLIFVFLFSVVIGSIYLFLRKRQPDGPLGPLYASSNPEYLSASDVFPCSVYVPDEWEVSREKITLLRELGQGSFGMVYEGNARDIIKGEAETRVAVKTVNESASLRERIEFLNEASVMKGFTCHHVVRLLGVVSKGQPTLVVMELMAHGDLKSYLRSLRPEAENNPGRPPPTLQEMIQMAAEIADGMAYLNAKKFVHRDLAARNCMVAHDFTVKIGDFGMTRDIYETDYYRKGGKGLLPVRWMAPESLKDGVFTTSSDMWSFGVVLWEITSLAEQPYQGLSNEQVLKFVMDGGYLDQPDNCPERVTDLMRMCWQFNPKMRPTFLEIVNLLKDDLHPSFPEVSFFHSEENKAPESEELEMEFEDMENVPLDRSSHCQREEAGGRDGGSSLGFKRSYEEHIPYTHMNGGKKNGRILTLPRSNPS

[7] = target: Insulin receptor (Homo sapiens) (UniProt P06213); settings: at 1 µM
[8] = target: Insulin receptor-related protein (Homo sapiens) (UniProt P14616); settings: at 0.1 µM
Chain of Insulin receptor-related protein (Homo sapiens) (P14616 27-742 limits assumed): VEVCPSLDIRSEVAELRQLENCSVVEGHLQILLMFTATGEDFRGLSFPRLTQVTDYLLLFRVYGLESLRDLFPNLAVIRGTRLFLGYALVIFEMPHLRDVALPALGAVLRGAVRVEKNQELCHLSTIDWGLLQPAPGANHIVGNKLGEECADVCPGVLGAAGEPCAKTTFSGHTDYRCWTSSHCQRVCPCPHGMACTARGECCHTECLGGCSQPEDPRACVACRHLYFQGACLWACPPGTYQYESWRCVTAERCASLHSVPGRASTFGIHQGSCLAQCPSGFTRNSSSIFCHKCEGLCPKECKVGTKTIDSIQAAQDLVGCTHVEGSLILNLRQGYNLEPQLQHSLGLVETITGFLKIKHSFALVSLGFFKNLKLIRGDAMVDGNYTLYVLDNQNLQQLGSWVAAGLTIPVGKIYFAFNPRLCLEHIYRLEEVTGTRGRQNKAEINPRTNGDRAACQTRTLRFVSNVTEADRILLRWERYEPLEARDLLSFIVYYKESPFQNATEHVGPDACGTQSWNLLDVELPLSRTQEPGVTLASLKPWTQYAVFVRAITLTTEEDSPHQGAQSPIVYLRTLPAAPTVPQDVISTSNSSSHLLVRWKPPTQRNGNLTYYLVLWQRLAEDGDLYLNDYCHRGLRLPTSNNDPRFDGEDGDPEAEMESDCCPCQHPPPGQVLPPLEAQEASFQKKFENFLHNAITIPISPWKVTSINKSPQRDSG
Chain of Insulin receptor-related protein (Homo sapiens) (P14616 747-1297 limits assumed): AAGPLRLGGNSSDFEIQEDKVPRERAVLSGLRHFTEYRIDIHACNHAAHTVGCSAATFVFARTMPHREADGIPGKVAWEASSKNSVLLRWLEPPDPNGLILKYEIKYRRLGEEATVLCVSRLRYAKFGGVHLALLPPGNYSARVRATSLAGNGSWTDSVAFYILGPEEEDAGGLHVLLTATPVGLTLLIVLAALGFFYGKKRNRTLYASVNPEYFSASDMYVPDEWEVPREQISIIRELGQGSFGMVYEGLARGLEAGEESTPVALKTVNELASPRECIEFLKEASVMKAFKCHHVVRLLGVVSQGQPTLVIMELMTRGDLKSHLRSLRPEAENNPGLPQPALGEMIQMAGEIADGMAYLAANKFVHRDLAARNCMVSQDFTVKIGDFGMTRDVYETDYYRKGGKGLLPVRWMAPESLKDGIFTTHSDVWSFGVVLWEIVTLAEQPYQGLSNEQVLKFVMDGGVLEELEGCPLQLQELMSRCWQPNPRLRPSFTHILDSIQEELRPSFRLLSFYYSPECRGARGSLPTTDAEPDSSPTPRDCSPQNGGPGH

[9] = target: Insulin receptor-related protein (Homo sapiens) (UniProt P14616); settings: at 1 µM
[10] = target: T1, Tyrosine-protein kinase ITK/TSK (Homo sapiens) (UniProt Q08881); settings: at 0.1 µM
T1 sequence (whole entry): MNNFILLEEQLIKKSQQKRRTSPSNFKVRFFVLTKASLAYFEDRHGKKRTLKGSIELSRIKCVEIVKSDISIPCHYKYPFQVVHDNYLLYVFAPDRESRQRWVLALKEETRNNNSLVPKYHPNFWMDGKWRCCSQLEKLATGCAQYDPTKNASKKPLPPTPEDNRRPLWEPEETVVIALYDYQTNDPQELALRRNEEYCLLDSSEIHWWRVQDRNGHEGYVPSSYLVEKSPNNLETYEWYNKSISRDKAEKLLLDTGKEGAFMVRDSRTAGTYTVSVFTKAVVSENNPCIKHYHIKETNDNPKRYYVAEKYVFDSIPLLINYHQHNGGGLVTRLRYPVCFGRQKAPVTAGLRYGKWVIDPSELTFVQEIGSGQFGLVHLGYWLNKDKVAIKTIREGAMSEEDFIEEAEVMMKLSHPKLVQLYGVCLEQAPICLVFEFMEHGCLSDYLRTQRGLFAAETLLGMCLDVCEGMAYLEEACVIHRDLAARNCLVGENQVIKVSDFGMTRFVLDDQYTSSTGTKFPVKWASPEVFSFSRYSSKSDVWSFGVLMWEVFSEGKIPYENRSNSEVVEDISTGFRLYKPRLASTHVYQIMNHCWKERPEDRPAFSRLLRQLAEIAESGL

[11] = target: T1, Tyrosine-protein kinase ITK/TSK (Homo sapiens); settings: at 1 µM
[12] = target: Tyrosine-protein kinase JAK1 (Homo sapiens) (UniProt P23458); settings: at 0.1 µM
[13] = target: Tyrosine-protein kinase JAK1 (Homo sapiens) (UniProt P23458); settings: at 1 µM
[14] = target: Tyrosine-protein kinase JAK2 (Homo sapiens) (UniProt O60674); settings: at 0.1 µM
Chain of Tyrosine-protein kinase JAK2 (Homo sapiens) (O60674 whole entry): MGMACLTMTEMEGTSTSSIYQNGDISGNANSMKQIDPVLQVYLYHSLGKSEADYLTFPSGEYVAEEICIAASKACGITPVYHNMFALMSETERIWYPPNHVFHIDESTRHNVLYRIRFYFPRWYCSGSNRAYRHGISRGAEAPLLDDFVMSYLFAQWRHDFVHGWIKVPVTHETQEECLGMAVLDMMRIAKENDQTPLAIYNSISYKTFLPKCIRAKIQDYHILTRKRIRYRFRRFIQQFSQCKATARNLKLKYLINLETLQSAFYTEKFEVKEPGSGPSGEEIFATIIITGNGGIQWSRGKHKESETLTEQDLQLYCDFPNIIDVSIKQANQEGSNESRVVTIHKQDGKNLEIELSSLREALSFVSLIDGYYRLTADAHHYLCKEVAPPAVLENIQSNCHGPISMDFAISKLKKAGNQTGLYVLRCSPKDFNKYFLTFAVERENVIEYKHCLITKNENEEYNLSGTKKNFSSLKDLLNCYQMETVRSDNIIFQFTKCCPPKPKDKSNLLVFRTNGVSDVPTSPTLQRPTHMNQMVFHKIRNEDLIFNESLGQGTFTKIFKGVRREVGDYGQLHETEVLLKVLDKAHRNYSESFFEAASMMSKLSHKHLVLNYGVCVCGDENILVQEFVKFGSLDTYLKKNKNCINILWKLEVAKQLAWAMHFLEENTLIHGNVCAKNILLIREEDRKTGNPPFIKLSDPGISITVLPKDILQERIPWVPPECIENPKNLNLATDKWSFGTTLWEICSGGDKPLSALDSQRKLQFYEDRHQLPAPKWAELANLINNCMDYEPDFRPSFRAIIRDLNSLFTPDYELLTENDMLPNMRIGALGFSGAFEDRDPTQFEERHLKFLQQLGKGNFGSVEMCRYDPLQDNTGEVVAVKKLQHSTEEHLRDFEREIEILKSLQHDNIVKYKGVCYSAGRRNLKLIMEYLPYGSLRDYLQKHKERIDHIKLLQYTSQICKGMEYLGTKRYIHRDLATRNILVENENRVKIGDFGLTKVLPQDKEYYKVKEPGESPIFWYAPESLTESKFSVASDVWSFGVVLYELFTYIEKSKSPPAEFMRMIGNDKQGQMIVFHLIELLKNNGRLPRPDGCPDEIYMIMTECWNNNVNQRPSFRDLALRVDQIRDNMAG

[15] = target: Tyrosine-protein kinase JAK2 (Homo sapiens) (UniProt O60674); settings: at 1 µM
[16] = target: T2, Tyrosine-protein kinase JAK3 (Homo sapiens) (UniProt P52333); settings: at 0.1 µM
T2 sequence (whole entry): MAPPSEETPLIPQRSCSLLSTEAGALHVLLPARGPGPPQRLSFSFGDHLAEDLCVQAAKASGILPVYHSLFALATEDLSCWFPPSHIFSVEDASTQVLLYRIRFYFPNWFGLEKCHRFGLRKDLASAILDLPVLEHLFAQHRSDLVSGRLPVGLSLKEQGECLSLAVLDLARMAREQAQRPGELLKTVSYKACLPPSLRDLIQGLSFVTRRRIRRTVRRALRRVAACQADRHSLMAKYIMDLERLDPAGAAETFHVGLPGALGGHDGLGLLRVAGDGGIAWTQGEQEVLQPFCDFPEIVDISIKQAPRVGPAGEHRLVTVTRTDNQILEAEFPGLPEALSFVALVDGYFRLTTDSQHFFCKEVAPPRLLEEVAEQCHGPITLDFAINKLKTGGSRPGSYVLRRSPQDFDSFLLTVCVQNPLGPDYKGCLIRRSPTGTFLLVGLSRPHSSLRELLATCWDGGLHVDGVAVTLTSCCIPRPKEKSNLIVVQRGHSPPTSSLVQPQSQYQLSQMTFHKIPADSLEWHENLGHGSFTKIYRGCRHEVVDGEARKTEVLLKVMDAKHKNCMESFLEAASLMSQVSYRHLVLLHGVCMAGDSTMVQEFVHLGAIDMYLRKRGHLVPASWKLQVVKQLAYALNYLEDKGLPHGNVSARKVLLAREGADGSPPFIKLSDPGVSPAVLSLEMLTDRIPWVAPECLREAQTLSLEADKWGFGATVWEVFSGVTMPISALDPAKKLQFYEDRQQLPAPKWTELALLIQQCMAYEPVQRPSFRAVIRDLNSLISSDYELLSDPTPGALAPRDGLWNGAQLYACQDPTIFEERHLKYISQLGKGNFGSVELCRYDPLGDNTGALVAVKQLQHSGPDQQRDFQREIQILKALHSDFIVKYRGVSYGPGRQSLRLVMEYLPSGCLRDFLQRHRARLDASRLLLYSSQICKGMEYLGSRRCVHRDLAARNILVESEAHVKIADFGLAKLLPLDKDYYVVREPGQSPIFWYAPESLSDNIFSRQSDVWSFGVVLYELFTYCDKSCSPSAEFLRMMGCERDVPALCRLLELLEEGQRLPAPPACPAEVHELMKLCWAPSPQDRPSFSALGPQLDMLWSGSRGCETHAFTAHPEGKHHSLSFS

[17] = target: T2, Tyrosine-protein kinase JAK3 (Homo sapiens); settings: at 1 µM
[18] = target: Vascular endothelial growth factor receptor 2 (Homo sapiens) (UniProt P35968); settings: at 0.1 µM
[19] = target: Vascular endothelial growth factor receptor 2 (Homo sapiens) (UniProt P35968); settings: at 1 µM
[20] = target: Mast/stem cell growth factor receptor Kit (Homo sapiens) (UniProt P10721); settings: at 0.1 µM;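 further: values are mean inhibition of KIT, from the GSK PKIS dataset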

Chain of Tyrosine-protein kinase Fyn (Homo sapiens) (P06241 2-537 limits assumed): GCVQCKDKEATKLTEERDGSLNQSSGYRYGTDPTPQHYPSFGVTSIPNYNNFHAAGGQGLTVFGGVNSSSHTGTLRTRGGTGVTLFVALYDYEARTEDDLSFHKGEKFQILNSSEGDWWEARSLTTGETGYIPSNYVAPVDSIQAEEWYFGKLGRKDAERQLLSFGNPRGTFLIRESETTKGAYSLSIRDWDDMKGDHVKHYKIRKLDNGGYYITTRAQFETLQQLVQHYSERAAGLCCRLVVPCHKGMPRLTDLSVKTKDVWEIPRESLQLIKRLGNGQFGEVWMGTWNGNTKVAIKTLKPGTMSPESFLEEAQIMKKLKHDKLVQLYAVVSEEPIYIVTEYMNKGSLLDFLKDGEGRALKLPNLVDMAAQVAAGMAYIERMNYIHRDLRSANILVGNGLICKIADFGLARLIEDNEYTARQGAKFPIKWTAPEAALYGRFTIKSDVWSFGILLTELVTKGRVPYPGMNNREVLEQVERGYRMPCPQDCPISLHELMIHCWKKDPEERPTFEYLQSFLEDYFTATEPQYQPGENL
Chain of Tyrosine-protein kinase HCK (Homo sapiens) (P08631 2-526 limits assumed): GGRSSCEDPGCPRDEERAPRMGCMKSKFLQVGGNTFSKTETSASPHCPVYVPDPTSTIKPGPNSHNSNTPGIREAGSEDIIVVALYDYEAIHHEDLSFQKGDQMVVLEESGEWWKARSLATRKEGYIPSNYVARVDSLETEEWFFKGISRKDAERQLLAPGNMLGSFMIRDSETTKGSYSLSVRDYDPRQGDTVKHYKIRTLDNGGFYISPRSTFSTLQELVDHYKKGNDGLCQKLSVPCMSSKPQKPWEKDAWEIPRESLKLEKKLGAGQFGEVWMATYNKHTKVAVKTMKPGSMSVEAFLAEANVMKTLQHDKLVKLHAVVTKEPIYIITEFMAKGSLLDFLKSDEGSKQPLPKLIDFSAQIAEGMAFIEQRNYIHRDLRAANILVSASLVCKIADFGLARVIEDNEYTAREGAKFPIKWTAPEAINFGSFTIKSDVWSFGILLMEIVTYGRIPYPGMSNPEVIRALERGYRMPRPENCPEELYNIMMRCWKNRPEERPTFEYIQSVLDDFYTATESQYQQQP

| SMILES | inhibition [1] [%] | inhibition [2] [%] | inhibition [3] [%] | inhibition [4] [%] | inhibition [5] [%] | inhibition [6] [%] | inhibition [7] [%] | inhibition [8] [%] | inhibition [9] [%] | inhibition [10] [%] | inhibition [11] [%] | inhibition [12] [%] | inhibition [13] [%] | inhibition [14] [%] | inhibition [15] [%] | inhibition [16] [%] | inhibition [17] [%] | inhibition [18] [%] | inhibition [19] [%] | inhibition [20] [%] |
| --- | --- | --- | --- | --- | --- | --- | --- | --- | --- | --- | --- | --- | --- | --- | --- | --- | --- | --- | --- | --- |
| Fc1cccc(COc2ccc(Nc3ncnc4cc(-c5ccc[nH]5)sc34)cc2Cl)c1 | 4.86 | 3.68 | 9.04 | -6.59 | -4.84 | 5.37 | 6 | -0.19 | 0.95 | -2.3 | -1.9 | 2.84 | 13.6 | 1.26 | 3.62 | -3.97 | -1.5 | 6.01 | 11.8 | 2.16 |
| CC(=O)Nc1cccc(C#Cc2cncnc2Nc2ccc(OCc3cccc(F)c3)c(Cl)c2)n1 | 2.69 | -0.02 | 2.4 | -4.35 | -3.59 | -4.01 | -3.08 | -1.19 | 0 | -0.1 | 0.33 | 3.25 | 14.8 | -1.97 | -0.27 | 2.07 | 2.66 | -2.26 | 2.74 | -0.74 |
| Nc1ncnc2occ(-c3ccc(NC(=O)Nc4cccc(C(F)(F)F)c4)cc3)c12 | 19.9 | 12 | 48.8 | 14.6 | 15.5 | 3.28 | 10.5 | 2.2 | 5.07 | 0.99 | 12.3 | 0.84 | 11.8 | 1.98 | 9.83 | -4.17 | -2.01 | 73.5 | 77.3 | 94.9 |
| COc1cc(C)c(NC(=O)CN(C)C)cc1Nc1nc(Nc2cccc(F)c2C(N)=O)c2cc[nH]c2n1 | 2.42 | 4.13 | 3.71 | 93.6 | 95.5 | 99.9 | 99.9 | 90.8 | 97.7 | 1.36 | 1.95 | 2.55 | -4.44 | 0.46 | 0.22 | 0.71 | -1.63 | 3.26 | 4.13 | 2.98 |
| CS(=O)(=O)CCN(CC#N)Cc1ccc(-c2ccc3ncnc(Nc4ccc(OCc5cccc(F)c5)c(Cl)c4)c3c2)o1 | -3.53 | 2.47 | 3.04 | – | -4.22 | 4.4 | 2.93 | -0.19 | 0.84 | -2.61 | -3.44 | 0.62 | 1.2 | 1.36 | 1.26 | -5.68 | -5.16 | 4.09 | 7.7 | -0.23 |
| O=C(Nc1n[nH]c2nc(-c3ccco3)c(Br)cc12)C1CC1 | 1.8 | 5.5 | 9.03 | 2.77 | 3.89 | 3.98 | – | 2.25 | 1.49 | 3.8 | 23.7 | 2.41 | -1.14 | 1.5 | 1.59 | -1.04 | 1.18 | 5.71 | 15.5 | 6.02 |
| COc1ccc2cc(-c3c(-c4ccncc4)nc(-c4ccc([S+](C)[O-])cc4)n3C)ccc2c1 (stereo unspecified) | 2.67 | 4.09 | 6.94 | 1.13 | 0.1 | -0.81 | 3.26 | 1.09 | 1.11 | 1.06 | 3.22 | 1.65 | -2.81 | 0.86 | 2.23 | -0.93 | 0.05 | 4.56 | 17.8 | 1.88 |
| CCn1c(-c2nonc2N)nc2cnc(Oc3cccc(NC(=O)c4ccc(OCCN5CCOCC5)cc4)c3)cc21 | 5.35 | 6.47 | 4.67 | -0.59 | 1.49 | 5.62 | 7.3 | 1.29 | 0.16 | 0.81 | 0.94 | 4.42 | 12.1 | 5.74 | 1.29 | 0.31 | -0.45 | 5.67 | 7.83 | 5.45 |
| Cc1ccc(C(=O)NC2CCCCC2)cc1-c1ccc(C(=O)NCC2CC2)cc1 | 0.78 | 5.78 | 7.52 | 1.73 | 5.21 | 3.35 | 1.48 | 3.13 | 2.14 | 1.95 | 2.35 | 9.94 | 9.1 | 3.28 | 4.08 | 0.78 | 3.02 | 7.88 | 8.4 | 4.54 |
| Cc1cc(O)cc(C)c1/C=C/c1cncc(-c2nn[nH]n2)c1 | 52.3 | 20.6 | 74.9 | -3.59 | -2.05 | 7.59 | 8.18 | 2.98 | 2.21 | -2.15 | -1.93 | 1.7 | 4.82 | 1.66 | 2.27 | -4.63 | -3.88 | 4.58 | 10.2 | 11.9 |
| NS(=O)(=O)c1cccc(-c2ccc3c(NC(=O)C4CC4)n[nH]c3c2)c1 | 2.4 | -0.53 | 1.86 | -0.13 | 3.51 | 3.15 | -0.25 | -2.37 | -1.21 | -0.53 | 0.22 | – | -4.88 | -0.14 | -1.18 | -0.5 | 1.58 | 0.44 | 6.32 | -1.56 |
| COc1cccc(-n2ncc3c(N/N=C/c4cccc(F)c4)ncnc32)c1 | 31.5 | 5.13 | 20.8 | -6.82 | -4.04 | 6.33 | 5.41 | 0.81 | 0.48 | -3.25 | -2.13 | 2.37 | 2.01 | 1.22 | 1.44 | -4.29 | 0.79 | 10.1 | 34.1 | 3.25 |
| Fc1cccc(COc2ccc(Nc3ncnc4sc(-c5cccs5)cc34)cc2Cl)c1 | 5.19 | 1.68 | 3.8 | 0.38 | 0.6 | 4.85 | 3.43 | -1.46 | -0.83 | 0.84 | 1.32 | -0.79 | -0.37 | -0.63 | 0.58 | 1.46 | 1.31 | 4.41 | 7.67 | 9.52 |
| Nc1nc(-c2ccc3c(c2)C(=Cc2cc(Br)c(O)c(Br)c2)C(=O)N3)cs1 | 8.82 | -1.41 | 7.14 | -1.89 | 0.82 | – | 1.87 | -3.05 | -2.21 | 0.01 | 1.31 | 0.76 | -0.48 | -0.72 | -1.87 | 1.19 | 2.02 | 1.8 | 11.3 | -0.22 |
